Calls of active or inactive are those of the source. The calls were made as follows: active = hit-call score of the fitted dose curve at least 0.9, where 1 is the maximum; inactive = score below 0.9.
Tests used:
[1] = read-out: Transforming growth factor beta 1 (TGFb1), TGFB1 (gene 7040); assay: BSK_KF3CT_TGFb1: BioMAP Diversity Plus: KF3CT Assay for Transforming growth factor beta 1 (TGFb1) Biomarker Activity (AID 2283072); conditions: primary human keratinocytes with fibroblasts; actives raise or lower the signal
Procedure, shortened: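 Signal changes in either direction, relative to DMSO, define activity here. TGF-b1 is read by ELISA from a human keratinocyte-fibroblast co-culture 24 h post-dose.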

[2] = read-out: C-C motif chemokine 2 (Homo sapiens) (UniProt P13500); assay: BSK_KF3CT_MCP1: BioMAP Diversity Plus: KF3CT Assay for Monocyte Chemoattractant Protein 1 (MCP1/CCL2) Biomarker Activity (AID 2283073); conditions: primary human keratinocytes with fibroblasts; actives raise or lower the signal
Procedure, shortened: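 ELISA readout of MCP-1 after 24 h chemical dosing of a human skin primary co-culture of keratinocytes and foreskin fibroblasts. Activity was fitted in both directions against DMSO.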

[3] = read-out: Matrix Metallopeptidase 9 (MMP9), MMP9 (gene 4318); assay: BSK_KF3CT_MMP9: BioMAP Diversity Plus: KF3CT Assay for Matrix Metallopeptidase 9 (MMP9) Biomarker Activity (AID 2283074); conditions: primary human keratinocytes with fibroblasts; actives raise or lower the signal;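 as to AC50: MMP9 protein level quantified by ELISA in the co-culture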
Procedure, shortened: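 Human keratinocyte and foreskin fibroblast co-culture exposed to chemicals for 24 h; MMP9 biomarker measured by ELISA, bidirectional fitting relative to DMSO; cytotoxicity tracked by SRB total protein staining in parallel cultures.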

[4] = read-out: urokinase plasminogen activator (uPA), PLAU (gene 5328); assay: BSK_KF3CT_uPA: BioMAP Diversity Plus: KF3CT Assay for urokinase plasminogen activator (uPA) Biomarker Activity (AID 2283075); conditions: primary human keratinocytes with fibroblasts; actives raise or lower the signal
Procedure, shortened: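 Primary human keratinocyte/foreskin fibroblast co-culture exposed to chemical; uPA measured by ELISA at 24 h. Bidirectional fit versus DMSO, with parallel SRB total-protein staining for cytotoxicity.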

CD40, CD40 (gene 958) [5] = assay: BSK_LPS_CD40: BioMAP Diversity Plus: LPS Assay for CD40 Biomarker Activity (AID 2283076); conditions: primary human HUVEC with PBMC; actives raise or lower the signal
Procedure, shortened: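 Cells were dosed, incubated 24 h, then assayed for CD40 by ELISA. Gain or loss of signal was analysed relative to DMSO controls. The culture paired human umbilical vein endothelium with peripheral blood mononuclear cells.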

[6] = read-out: E-selectin (Homo sapiens) (UniProt P16581); assay: BSK_LPS_Eselectin: BioMAP Diversity Plus: LPS Assay for Eselectin Biomarker Activity (AID 2283077); conditions: primary human HUVEC with PBMC; actives raise or lower the signal
Procedure, shortened: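 Primary human vascular co-culture (endothelium plus PBMC) was dosed with chemical, then E-selectin quantified by ELISA at 24 h. Endpoint values derive from bidirectional curve fitting relative to DMSO.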

[7] = read-out: Interleukin-8 (IL8), CXCL8 (gene 3576); assay: BSK_LPS_IL8: BioMAP Diversity Plus: LPS Assay for Interleukin-8 (IL8) Biomarker Activity (AID 2283078); conditions: primary human HUVEC with PBMC; actives raise or lower the signal
Procedure, shortened: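 Readout is IL-8 by ELISA, taken 24 h after compounds were added to LPS-stimulated endothelial/PBMC co-cultures. Both increases and decreases relative to DMSO control were scored through bidirectional fitting.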

[8] = BSK_LPS_SRB: Viability Assessment in the BioMAP Diversity Plus: LPS Assay (AID 2283079); conditions: primary human HUVEC with PBMC;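 also: total protein by sulforhodamine B absorbance as a cytotoxicity measure; measured one day after compound addition; fitted in both directions against DMSO so loss or gain of signal counts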
Procedure, shortened: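 Readout is SRB absorbance at 560 nm (0.1% stain, TCA-fixed parallel cultures) as a total-protein cytotoxicity measure. Cells: primary human umbilical vein endothelium plus peripheral blood mononuclear cells, 24 h after chemical exposure; DMSO served as baseline.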

[9] = read-out: Interleukin-1 alpha (IL1a), IL1A (gene 3552); assay: BSK_LPS_IL1a: BioMAP Diversity Plus: LPS Assay for Interleukin-1 alpha (IL1a) Biomarker Activity (AID 2283080); conditions: primary human HUVEC with PBMC; actives raise or lower the signal
Procedure, shortened: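 ELISA read-out of IL-1 alpha from a human primary vascular co-culture (endothelium plus PBMC) under LPS, sampled 24 hours post-dosing. Activity was fitted in both directions relative to DMSO controls.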

[10] = read-out: Monocyte Chemoattractant Protein-1 (MCP1), CCL2 (gene 6347); assay: BSK_LPS_MCP1: BioMAP Diversity Plus: LPS Assay for Monocyte Chemoattractant Protein-1 (MCP1) Biomarker Activity (AID 2283081); conditions: primary human HUVEC with PBMC; actives raise or lower the signal
Procedure, shortened: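 Human endothelial–PBMC co-cultures were dosed with chemical, then LPS-driven MCP-1 levels were quantified by ELISA at 24 h. Activity in either direction was fitted versus DMSO negative control.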

[11] = BSK_LPS_PGE2: BioMAP Diversity Plus: LPS Assay for Prostaglandin E2 (PGE2) Biomarker Activity (AID 2283082); conditions: primary human HUVEC with PBMC; actives raise or lower the signal
Procedure, shortened: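 Endpoint derived from bidirectional curve fitting versus DMSO of ELISA-measured PGE2 in LPS-stimulated human primary vascular co-culture (HUVEC with PBMC) harvested at 24 h.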

[12] = read-out: Macrophage colony-stimulating factor (MCSF), CSF1 (gene 1435); assay: BSK_LPS_MCSF: BioMAP Diversity Plus: LPS Assay for Macrophage colony-stimulating factor (MCSF) Biomarker Activity (AID 2283083); conditions: primary human HUVEC with PBMC; actives raise or lower the signal
Procedure, shortened: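 ELISA readout of M-CSF after 24 h compound exposure in a human endothelial/PBMC co-culture. Activity, in either direction, is fitted relative to DMSO vehicle.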

[13] = read-out: Tissue Factor, F3 (gene 2152); assay: BSK_LPS_TissueFactor: BioMAP Diversity Plus: LPS Assay for Tissue Factor Biomarker Activity (AID 2283084); conditions: primary human HUVEC with PBMC; actives raise or lower the signal
Procedure, shortened: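 ELISA signal for cell-surface Tissue Factor (CD142) was read 24 h after compound dosing of an LPS-stimulated human endothelial–PBMC primary co-culture. Gain or loss of signal was scored relative to DMSO.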

[14] = read-out: Tumor necrosis factor (Homo sapiens) (UniProt P01375); assay: BSK_LPS_TNFa: BioMAP Diversity Plus: LPS Assay for Tumour Necrosis Factor alpha (TNFa) Biomarker Activity (AID 2283085); conditions: primary human HUVEC with PBMC; actives raise or lower the signal
Procedure, shortened: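 Primary human vascular co-culture of HUVEC and PBMC; TNFa ELISA 24 h after treatment, analysed as increase or decrease relative to DMSO control.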

[15] = read-out: Vascular cell adhesion molecule 1 (VCAM1), VCAM1 (gene 7412); assay: BSK_LPS_VCAM1: BioMAP Diversity Plus: LPS Assay for Vascular cell adhesion molecule 1 (VCAM1) Biomarker Activity (AID 2283086); conditions: primary human HUVEC with PBMC; actives raise or lower the signal
Procedure, shortened: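 Primary human vascular co-culture (umbilical vein endothelium plus PBMC) stimulated with LPS received chemical; 24 h later VCAM-1 was read by ELISA. Overt cytotoxicity was assessed by sulforhodamine B staining of parallel cultures at the same time point.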

CD38, CD38 (gene 952) = assay: BSK_SAg_CD38: BioMAP Diversity Plus: SAg Assay for CD38 Biomarker Activity (AID 2283087); conditions: primary human HUVEC with PBMC; actives raise or lower the signal
Procedure, shortened: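 Fluorescence ELISA of cell-surface CD38 served as the read-out, with either increase or decrease fitted against DMSO controls. Cells were a human umbilical vein endothelium plus PBMC co-culture under SEB/TSST-1 stimulation, measured 24 h after dosing.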

CD40, CD40 (gene 958) [16] = assay: BSK_SAg_CD40: BioMAP Diversity Plus: SAg Assay for CD40 Biomarker Activity (AID 2283088); conditions: primary human HUVEC with PBMC; actives raise or lower the signal
Procedure, shortened: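 Compounds were dosed onto a human primary endothelial–PBMC co-culture, and after 24 h CD40 was quantified by ELISA using a fluorescence signal. Activity in either direction was fitted relative to DMSO.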

CD69, CD69 (gene 969) = assay: BSK_SAg_CD69: BioMAP Diversity Plus: SAg Assay for CD69 Biomarker Activity (AID 2283089); conditions: primary human HUVEC with PBMC; actives raise or lower the signal
Procedure, shortened: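 Primary human vascular co-culture (umbilical vein endothelium with peripheral blood mononuclear cells) exposed to test chemical for 24 h. CD69 levels quantified by fluorescence ELISA; DMSO served as negative control for bidirectional fitting.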

[17] = read-out: Monocyte Chemoattractant Protein-1 (MCP1), CCL2 (gene 6347); assay: BSK_SAg_MCP1: BioMAP Diversity Plus: SAg Assay for Monocyte Chemoattractant Protein-1 (MCP1) Biomarker Activity (AID 2283090); conditions: primary human HUVEC with PBMC; actives raise or lower the signal
Procedure, shortened: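 MCP-1 levels in the endothelial–PBMC SAg co-culture were quantified by ELISA at 24 h post-dosing; both increases and decreases versus DMSO scored. Cytotoxicity monitored by SRB total protein in parallel cultures.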

[18] = read-out: E-selectin (Homo sapiens) (UniProt P16581); assay: BSK_SAg_Eselectin: BioMAP Diversity Plus: SAg Assay for Eselectin Biomarker Activity (AID 2283091); conditions: primary human HUVEC with PBMC; actives raise or lower the signal
Procedure, shortened: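 Co-culture: HUVEC + PBMC. Dose compound; 24 h. ELISA for E-selectin. Bidirectional fit vs DMSO.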

Measured: AC50

Chain of E-selectin (Homo sapiens) (P16581 whole entry, looked up): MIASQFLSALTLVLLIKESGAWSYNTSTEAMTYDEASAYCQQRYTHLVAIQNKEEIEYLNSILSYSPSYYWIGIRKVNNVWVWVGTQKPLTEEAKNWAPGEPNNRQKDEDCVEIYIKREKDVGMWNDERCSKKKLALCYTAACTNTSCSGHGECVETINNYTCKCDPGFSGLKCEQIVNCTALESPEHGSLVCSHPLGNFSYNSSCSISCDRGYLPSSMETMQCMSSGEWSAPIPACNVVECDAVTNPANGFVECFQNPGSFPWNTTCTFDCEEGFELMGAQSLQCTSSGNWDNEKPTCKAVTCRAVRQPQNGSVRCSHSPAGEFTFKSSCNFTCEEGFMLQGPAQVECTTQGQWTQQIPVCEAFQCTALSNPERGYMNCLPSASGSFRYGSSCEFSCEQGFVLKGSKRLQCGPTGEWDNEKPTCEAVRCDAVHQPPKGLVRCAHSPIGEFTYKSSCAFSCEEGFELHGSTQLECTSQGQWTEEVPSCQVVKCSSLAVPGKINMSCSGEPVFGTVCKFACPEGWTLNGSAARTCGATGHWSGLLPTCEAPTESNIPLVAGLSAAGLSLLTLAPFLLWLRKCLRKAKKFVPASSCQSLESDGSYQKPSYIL
Chain of Tumor necrosis factor (Homo sapiens) (P01375 whole entry, looked up): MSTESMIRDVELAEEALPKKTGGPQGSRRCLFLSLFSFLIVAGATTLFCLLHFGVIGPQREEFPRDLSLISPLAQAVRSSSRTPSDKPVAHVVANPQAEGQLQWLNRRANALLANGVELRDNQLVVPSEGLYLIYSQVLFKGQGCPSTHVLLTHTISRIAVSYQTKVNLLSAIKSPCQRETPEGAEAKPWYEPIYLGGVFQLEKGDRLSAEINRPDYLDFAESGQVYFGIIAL

C=CC(Cl)CCl (stereo not given)
active: [1] 0.189 µM | [4] 0.0169 µM | CD40, CD40 (gene 958) [16] 0.478 µM
inactive: all other assays above

Clc1cccc(Cl)c1
inactive: all assays above

CCCCCCCCCCCCc1cccc(S(=O)(=O)O)c1
active: [1] 25.3 µM | [2] 28.7 µM | [3] 18 µM | [4] 29.6 µM
inactive: all other assays above

Source: PubChem BioAssay (EPA / NIEHS)
